Drawing on ChEMBL document CHEMBL2218924, “A broad activity screen in support of a chemogenomic map for kinase signalling research and drug discovery” (Biochem J, 2013), this text covers residual activity for 1 compound.

For assay [1], the target named is T1, Ephrin type-B receptor 1 (Homo sapiens) (UniProt P54762).
T1 sequence (whole entry): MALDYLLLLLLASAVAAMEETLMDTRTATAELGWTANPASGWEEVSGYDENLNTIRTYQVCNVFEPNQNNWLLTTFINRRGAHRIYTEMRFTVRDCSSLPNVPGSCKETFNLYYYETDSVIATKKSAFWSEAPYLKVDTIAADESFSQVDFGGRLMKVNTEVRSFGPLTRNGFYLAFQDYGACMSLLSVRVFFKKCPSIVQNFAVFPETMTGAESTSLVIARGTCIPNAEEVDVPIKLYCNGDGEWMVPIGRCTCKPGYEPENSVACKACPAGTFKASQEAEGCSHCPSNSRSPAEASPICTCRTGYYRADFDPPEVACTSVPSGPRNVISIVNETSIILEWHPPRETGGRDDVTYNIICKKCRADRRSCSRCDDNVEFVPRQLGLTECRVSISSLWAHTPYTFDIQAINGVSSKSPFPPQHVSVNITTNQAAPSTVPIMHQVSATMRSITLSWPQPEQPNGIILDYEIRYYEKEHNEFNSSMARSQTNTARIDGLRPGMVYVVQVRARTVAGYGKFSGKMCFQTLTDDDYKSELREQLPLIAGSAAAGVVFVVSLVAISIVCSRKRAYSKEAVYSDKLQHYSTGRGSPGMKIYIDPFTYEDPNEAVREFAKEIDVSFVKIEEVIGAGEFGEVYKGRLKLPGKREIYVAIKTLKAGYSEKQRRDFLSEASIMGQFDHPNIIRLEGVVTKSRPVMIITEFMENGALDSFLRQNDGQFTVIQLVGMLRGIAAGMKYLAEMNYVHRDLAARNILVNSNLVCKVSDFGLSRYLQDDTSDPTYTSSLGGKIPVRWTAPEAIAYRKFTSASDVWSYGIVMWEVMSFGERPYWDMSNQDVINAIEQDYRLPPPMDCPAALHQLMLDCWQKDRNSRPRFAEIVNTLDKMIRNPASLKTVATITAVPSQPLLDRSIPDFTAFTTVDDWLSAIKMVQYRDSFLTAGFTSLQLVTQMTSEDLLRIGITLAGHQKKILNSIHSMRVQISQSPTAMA
The following applies: at 10 µM.

Assay [2] concerns the target T2, Ephrin type-B receptor 2 (Homo sapiens) (UniProt P29323).
T2 sequence (whole entry): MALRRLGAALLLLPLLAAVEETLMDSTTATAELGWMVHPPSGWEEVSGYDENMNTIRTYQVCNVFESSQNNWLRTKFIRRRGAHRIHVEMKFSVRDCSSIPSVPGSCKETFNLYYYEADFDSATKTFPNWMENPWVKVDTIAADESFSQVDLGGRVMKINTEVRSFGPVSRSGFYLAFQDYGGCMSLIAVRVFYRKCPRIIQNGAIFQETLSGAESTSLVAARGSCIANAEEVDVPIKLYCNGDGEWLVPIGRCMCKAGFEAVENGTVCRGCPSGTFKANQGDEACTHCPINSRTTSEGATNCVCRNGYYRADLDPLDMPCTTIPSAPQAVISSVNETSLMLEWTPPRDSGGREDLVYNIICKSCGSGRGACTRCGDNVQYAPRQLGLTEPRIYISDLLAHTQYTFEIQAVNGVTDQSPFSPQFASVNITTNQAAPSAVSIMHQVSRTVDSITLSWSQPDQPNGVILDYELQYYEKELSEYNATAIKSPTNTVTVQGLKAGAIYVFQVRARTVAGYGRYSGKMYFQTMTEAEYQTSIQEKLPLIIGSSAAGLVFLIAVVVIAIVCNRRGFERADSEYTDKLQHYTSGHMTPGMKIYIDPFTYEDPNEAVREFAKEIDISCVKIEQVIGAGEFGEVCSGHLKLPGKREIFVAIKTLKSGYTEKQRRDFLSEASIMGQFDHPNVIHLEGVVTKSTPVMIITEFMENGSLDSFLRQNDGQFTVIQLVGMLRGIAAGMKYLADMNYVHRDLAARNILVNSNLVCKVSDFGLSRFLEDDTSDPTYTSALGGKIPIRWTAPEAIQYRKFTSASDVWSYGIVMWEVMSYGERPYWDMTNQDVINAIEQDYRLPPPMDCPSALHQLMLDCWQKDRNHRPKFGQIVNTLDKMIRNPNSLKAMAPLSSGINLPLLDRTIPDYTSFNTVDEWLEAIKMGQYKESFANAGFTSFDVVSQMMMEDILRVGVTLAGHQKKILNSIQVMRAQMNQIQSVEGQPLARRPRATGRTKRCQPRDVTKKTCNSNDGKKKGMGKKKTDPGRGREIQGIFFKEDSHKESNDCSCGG
As to conditions: at 1 µM; call rule not given here.

For assay [3], the target named is T2, Ephrin type-B receptor 2 (Homo sapiens). The following applies: at 10 µM.
The target of assay [4] is T3, Ephrin type-B receptor 3 (Homo sapiens) (UniProt P54753).
T3 sequence (whole entry): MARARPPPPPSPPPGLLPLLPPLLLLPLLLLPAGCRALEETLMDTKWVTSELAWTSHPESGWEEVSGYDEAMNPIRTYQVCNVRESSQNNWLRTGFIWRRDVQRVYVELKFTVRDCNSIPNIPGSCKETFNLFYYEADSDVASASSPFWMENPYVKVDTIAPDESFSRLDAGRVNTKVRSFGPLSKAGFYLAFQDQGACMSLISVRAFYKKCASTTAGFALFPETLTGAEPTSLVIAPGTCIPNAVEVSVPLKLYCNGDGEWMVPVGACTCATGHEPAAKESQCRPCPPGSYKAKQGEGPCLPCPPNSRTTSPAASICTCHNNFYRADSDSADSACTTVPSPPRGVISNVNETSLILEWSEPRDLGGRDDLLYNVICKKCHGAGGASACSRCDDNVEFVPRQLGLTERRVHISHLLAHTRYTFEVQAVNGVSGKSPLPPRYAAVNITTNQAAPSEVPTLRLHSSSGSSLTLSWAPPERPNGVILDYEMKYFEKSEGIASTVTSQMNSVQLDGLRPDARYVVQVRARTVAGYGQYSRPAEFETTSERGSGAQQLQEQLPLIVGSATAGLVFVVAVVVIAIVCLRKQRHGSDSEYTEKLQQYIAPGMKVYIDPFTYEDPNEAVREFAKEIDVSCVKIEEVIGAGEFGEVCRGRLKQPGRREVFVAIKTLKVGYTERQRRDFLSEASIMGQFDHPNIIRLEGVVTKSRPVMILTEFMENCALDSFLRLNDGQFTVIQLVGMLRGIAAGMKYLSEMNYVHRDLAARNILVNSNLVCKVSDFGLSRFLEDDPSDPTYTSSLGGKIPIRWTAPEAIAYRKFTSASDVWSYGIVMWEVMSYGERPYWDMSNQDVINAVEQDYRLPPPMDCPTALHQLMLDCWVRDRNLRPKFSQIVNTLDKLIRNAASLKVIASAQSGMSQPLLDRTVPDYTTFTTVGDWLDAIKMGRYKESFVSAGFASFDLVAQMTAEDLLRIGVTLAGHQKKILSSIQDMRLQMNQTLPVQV
As to conditions: at 1 µM.

Assay [5] addresses T3, Ephrin type-B receptor 3 (Homo sapiens). As to conditions: at 10 µM.
The target of assay [6] is T4, Ephrin type-B receptor 4 (Homo sapiens) (UniProt P54760).
T4 sequence (whole entry): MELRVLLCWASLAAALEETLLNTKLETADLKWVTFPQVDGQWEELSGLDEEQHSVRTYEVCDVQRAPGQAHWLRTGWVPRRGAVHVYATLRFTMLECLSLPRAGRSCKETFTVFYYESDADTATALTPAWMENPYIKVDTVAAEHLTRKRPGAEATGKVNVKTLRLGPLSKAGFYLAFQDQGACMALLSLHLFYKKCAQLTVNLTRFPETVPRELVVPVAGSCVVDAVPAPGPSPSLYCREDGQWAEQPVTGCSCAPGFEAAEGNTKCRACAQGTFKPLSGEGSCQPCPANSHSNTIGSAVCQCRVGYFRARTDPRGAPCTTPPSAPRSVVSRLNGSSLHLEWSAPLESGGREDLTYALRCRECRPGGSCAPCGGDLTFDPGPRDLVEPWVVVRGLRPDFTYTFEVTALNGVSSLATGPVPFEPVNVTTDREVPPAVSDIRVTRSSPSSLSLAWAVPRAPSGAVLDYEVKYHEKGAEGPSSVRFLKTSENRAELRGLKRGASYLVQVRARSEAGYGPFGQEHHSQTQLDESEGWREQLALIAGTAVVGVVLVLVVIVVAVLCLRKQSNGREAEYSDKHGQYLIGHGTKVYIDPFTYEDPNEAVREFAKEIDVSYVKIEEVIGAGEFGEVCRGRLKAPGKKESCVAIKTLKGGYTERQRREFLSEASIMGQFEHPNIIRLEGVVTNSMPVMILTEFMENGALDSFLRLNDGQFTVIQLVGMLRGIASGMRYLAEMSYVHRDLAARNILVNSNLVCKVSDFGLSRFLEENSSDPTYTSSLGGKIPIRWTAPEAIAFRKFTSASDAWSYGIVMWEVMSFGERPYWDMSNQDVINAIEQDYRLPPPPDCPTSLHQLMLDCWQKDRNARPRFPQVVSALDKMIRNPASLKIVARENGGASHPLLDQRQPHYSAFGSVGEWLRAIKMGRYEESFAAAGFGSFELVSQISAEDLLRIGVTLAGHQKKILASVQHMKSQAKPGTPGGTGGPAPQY
The following applies: at 1 µM.

The target of assay [7] is T4, Ephrin type-B receptor 4 (Homo sapiens). The following applies: at 10 µM.
Assay [8] concerns the target Receptor tyrosine-protein kinase erbB-4 (Homo sapiens) (UniProt Q15303). As to conditions: at 1 µM.
Assay [9] has the same target. The following applies: at 10 µM.
In assay [10] the target is Focal adhesion kinase 1 (Homo sapiens) (UniProt Q05397). The following applies: at 1 µM.
Focal adhesion kinase 1 (Homo sapiens), sequence (Q05397 2-1052 limits assumed): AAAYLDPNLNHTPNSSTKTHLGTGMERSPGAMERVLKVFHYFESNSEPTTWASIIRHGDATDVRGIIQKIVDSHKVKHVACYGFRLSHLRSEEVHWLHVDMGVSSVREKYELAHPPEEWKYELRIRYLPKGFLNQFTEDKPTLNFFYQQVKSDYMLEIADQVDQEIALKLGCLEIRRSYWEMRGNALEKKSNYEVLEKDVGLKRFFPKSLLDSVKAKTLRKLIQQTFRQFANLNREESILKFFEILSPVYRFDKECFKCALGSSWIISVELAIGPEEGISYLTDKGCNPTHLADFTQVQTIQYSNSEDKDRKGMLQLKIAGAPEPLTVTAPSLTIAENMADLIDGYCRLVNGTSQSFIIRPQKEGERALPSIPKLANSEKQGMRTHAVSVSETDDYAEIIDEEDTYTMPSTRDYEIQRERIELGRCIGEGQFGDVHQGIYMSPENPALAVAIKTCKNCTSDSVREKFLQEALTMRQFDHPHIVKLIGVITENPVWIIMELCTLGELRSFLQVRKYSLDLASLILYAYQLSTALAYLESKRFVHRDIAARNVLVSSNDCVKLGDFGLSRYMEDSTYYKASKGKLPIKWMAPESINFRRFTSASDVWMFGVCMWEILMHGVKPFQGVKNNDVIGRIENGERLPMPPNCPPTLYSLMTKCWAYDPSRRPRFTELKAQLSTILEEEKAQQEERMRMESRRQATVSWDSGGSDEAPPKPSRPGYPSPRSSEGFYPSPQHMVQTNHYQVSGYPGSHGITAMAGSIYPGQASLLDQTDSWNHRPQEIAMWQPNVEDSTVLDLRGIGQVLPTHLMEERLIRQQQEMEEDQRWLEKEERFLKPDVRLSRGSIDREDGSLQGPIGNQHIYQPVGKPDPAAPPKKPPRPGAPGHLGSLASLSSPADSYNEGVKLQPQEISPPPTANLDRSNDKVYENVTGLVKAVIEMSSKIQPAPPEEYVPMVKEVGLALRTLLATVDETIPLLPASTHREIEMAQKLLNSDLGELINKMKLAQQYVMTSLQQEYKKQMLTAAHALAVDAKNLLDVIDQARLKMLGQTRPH

Receptor tyrosine-protein kinase erbB-4 (Homo sapiens), sequence (Q15303 whole entry): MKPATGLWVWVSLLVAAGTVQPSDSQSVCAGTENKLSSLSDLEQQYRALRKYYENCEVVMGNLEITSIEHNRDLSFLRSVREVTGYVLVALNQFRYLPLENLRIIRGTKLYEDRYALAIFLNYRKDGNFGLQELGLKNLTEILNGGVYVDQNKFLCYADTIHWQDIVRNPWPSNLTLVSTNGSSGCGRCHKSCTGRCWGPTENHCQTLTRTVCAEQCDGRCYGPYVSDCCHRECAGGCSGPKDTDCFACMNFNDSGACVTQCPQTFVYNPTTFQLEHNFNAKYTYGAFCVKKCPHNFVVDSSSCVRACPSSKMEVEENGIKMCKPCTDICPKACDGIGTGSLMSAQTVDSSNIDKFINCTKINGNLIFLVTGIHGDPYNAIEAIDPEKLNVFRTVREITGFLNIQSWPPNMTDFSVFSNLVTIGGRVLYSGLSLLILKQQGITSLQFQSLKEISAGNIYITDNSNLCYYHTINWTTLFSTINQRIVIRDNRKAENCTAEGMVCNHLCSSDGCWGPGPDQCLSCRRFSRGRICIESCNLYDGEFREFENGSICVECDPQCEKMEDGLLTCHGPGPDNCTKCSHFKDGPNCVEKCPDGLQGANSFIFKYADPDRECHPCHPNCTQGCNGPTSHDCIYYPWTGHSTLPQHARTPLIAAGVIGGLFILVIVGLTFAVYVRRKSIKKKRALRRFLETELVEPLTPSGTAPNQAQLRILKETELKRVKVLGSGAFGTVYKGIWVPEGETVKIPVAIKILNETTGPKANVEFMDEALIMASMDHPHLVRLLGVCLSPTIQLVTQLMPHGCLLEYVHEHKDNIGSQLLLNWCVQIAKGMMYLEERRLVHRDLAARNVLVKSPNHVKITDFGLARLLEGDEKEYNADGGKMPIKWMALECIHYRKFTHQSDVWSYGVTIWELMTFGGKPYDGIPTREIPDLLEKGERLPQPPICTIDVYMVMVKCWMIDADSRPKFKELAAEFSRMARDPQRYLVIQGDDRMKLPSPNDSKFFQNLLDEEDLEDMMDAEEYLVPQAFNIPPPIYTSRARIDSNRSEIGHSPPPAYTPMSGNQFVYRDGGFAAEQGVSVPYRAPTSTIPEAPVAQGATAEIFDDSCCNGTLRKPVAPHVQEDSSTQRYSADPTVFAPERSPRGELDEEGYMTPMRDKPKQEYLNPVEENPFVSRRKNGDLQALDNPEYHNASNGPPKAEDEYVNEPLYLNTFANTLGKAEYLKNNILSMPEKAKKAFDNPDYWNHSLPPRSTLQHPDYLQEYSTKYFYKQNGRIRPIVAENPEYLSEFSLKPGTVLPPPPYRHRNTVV

Take `Cc1ccc(NC2=CC(=O)c3sc(C)nc3C2=O)cc1`: the residual activity in assay [1] is 97%; in assay [2], 123%; in assay [3], 121%; in assay [4] it was 104% (inactive); in assay [5], 99%; in assay [6], 98%. The residual activity in [7] worked out at 96%; in [8] it was 77%; in [9] it was 88%; in assay [10], 96%.

Broadly, the residual activity is the signal under treatment as a percentage of the control signal.
